Measurements published in PubChem BioAssay (NCI).
The panel holds about 83,000 compounds, 20% with a hit somewhere; the sample as a whole holds those more often.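 Interpretation: 100, growth as untreated; towards 0, rising growth inhibition; 0, no net growth; 0 to -100, cell death. Compounds scoring below 10 were considered active.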 Unmarked numbers belong to inactive results. Activity calls are given as the source filed them.

Key:
Experiment in all cases: NCI-60 one-dose screen, 48 h (100 = growth as untreated, 0 = no growth, -100 = all killed)
NCI-H23 lung = details: 10 µM unless noted
NCI-H226 lung = details: 10 µM unless noted
NCI-H322M lung = details: 10 µM unless noted
HOP-62 NSCLC = details: 10 µM unless noted
NCI-H460 lung = details: 10 µM unless noted
HOP-92 NSCLC = details: 10 µM
A549/ATCC NSCLC = details: 10 µM unless noted
786-0 renal = details: 10 µM unless noted
COLO 205 colon = details: 10 µM unless noted
NCI-H522 lung = details: 10 µM unless noted

SMILES | growth (NCI-H23 lung) | growth (NCI-H226 lung) | growth (NCI-H322M lung) | growth (HOP-62 NSCLC) | growth (NCI-H460 lung) | growth (HOP-92 NSCLC) | growth (A549/ATCC NSCLC) | growth (786-0 renal) | growth (COLO 205 colon) | growth (NCI-H522 lung)
COc1ccc(/C(N)=N/C(N)=N/c2nc3ccccc3s2)cc1 | 67.8% | 77.8% | 98.4% | 24.5% | 82.5% | 85.5% | 33.1% | 79% | 103% | 
Cc1nc2ncc(-c3ccc4ncnc(NCc5ccccc5)c4c3)cc2[nH]1 | 67.6% | 64.6% | 65.7% | 38.9% | 89.2% | 17.4% | 77.5% | 48.3% | 84.4% | 
Cc1ccc(N2C(=O)/C(=C/C=C/c3ccco3)SC2=S)cc1 | 98.9% | 102% | 96.4% | 95.9% | 88.9% |  | 86.3% | 104% | 94.3% | 81.8%
O=C(CSc1nnc(-c2ccc(Cl)cc2)n1-c1ccccc1)Nc1cccc(Cl)c1 | 49.5% | 46.3% | 55.5% | 104% | 47.9% |  | 25.7% | 28.1% | 82.1% | 69.8%
Nc1nc(N)c2c(n1)NC(c1ccc(Cl)cc1)CC(c1ccc(Nc3nc(NCCO)nc(N4CCOCC4)n3)cc1)=N2 (stereo unspecified) | 85.2% | 82% | 95.5% | 80.2% | 79.8% |  | 86.3% | 67.8% | 72.6% | 65.8%
Cc1cccc2c3c(sc12)C(c1ccc(F)cc1)C(C#N)=C(/N=C/c1ccc(Cl)cc1)O3 (stereo unspecified) | 19.1% | 29.9% | 47.4% | 28% | 5.27% (active) |  | 21.7% | 25.6% | -49% (active) | -53% (active)
Cc1cccc(/C=C/C(=O)Nc2ncc(Cc3cccc(C)c3)s2)c1 | 30.4% | 17.7% | 39.9% | 32.1% | 8.64% (active) |  | 31.1% | 21.3% | -0.745% (active) | -43.2% (active)
CC(C)(C)c1ccc(C(=O)Nc2nc3ccc(O)cc3s2)cc1 | 54.8% | 53.5% | 54.8% | 82.9% | 19.1% |  | 38.4% | 2.03% (active) | 8.14% (active) | 52.6%
Cc1ccc(S(=O)(=O)N(CC[C@@H]2C[C@H]2c2cc3ccccc3o2)S(=O)(=O)c2ccc(C)cc2)cc1 | 90.8% | 79% | 95.4% | 115% | 104% |  | 94.9% | 99.7% | 115% | 85.3%
COc1cc(OC)cc(C(=O)Nc2sc3c(c2C(N)=O)CCC(=O)C3)c1 | 19.1% | 86% | 98.6% | 60% | 57.9% |  | 95.8% | 85% | 47.2% | 5.02% (active)
COC(=O)c1[nH]nc2c1C1(C(=O)N(C)c3ccccc31)C(C#N)=C(N)O2 (stereo unspecified) | 93.4% | 99.2% | 94.1% | 118% | 106% |  | 101% | 102% | 110% | 99.5%
NC(N)=Nc1ccc(Oc2cccc(Nc3ccc(Cl)c(C(F)(F)F)c3)c2)cn1 | -65.6% (active) | -48.8% (active) | -25.9% (active) | -51.2% (active) | -76.2% (active) |  | -24.1% (active) | -46.3% (active) | -75.9% (active) | -59.5% (active)
FC(F)(F)c1cc(Nc2cccc(Oc3ccc(NC4=NCCN4)nc3)c2)ccc1Cl | 19.5% | 41.9% | -3.79% (active) | -47.9% (active) | -69.2% (active) |  | 12.1% | -11.4% (active) | -38.3% (active) | 2.14% (active)
NC(N)=Nc1ccc(Oc2cccc(Nc3cccc(C(F)(F)F)c3)c2)cn1 | -2.6% (active) | 20.1% | 14.7% | 3.3% (active) | -76.8% (active) |  | 35.8% | 33.7% | -47.3% (active) | -34.6% (active)
